Compound activity from PubChem.
Most compounds without a hit are left out; they make up all but 2.4% or so of the library.
TMEM16A act – TMEM16A chloride channel activators or potentiators, primary screen, cell-based, HTS; B-score at 10 µM; 0.3% of 340,000 active; HEK293 TMEM16A/YFP-H148Q/I152L, iodide quench fluorescence; hits give low values; Anoctamin-1 (Mus musculus), Q8BHY3;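 active means fluorescence-ratio B-score plate-corrected deviation score at least 3 library SD below zero, with starting fluorescence score within 5 deviations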;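 further: channel opened by trigger with iodide after compound preincubation; score built on the fluorescence ratio of max minus min over baseline; more negative score means more quench and so TMEM16A activation or potentiation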
cardiac RTF act – cardiac RTF calcium sensitivity activators, primary screen, biochemical, IANBD-TnC fluorescence, EC20 calcium; IANBD-labeled TnC RTF fluorescence at EC20 calcium; 0% EC20 calcium, 100% full calcium; activation, % at 7.2 µM; 0.24% of 340,000 active;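 active means activation above the mean over all tested compounds plus 3 SD, cut at about 30% in these data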;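 further: rise in fluorescence read as greater calcium sensitivity of cardiac thin filaments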
ANO1 block – TMEM16A chloride channel inhibitors, primary screen, cell-based, HTS. HEK293 TMEM16A/YFP iodide influx fluorescence, ionomycin. 1.2% of 310,000 active. normalized B-score (activity score, 25-100; higher = stronger inhibition) at 10 µM. Anoctamin-1 (Mus musculus), Q8BHY3;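 active means ratio plate-corrected score three or more library SD toward inhibition, starting fluorescence score within five deviations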;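 further: score derived from kinetic fluorescence span divided by baseline fluorescence per well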
CRFR2-BP ag – agonists of CRF-BP/CRF-R2 complex, primary screen, cell-based, HEK293, calcium dye fluorescence, uHTS | AID 588473, 2011 | activation, % at 13.2 µM | calcium dye fluorescence (FLIPR); percent of saturating CRF peptide response | 0.46% of 350,000 active | CRF-binding protein / CRF receptor 2 complex (human);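 active means activation of at least 50%, plus an integration ratio under a set limit after plate pattern correction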;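 further: plate controls were neutral control wells without compound for no effect and CRF at EC100 for full effect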
RTF Ca sens inh – cardiac RTF calcium sensitivity inhibitors, primary screen, biochemical, IANBD-TnC fluorescence, EC70 calcium; Troponin I, cardiac muscle (Homo sapiens) + Troponin T, cardiac muscle (Homo sapiens) + …; IANBD-labeled cardiac RTF, Ca2+ fluorescence; inhibition, % at 7.15 µM; 0.12% of 340,000 active; AID 493244, 2011;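 active means inhibition above the mean inhibition of all tested compounds plus 3 SD, cut at about 17% in these data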;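 further: assay run at fixed EC70 calcium of 1.6 mM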
CRFR2-BP antag – antagonists of CRF-BP/CRF-R2 complex, primary screen, cell-based, HEK293, calcium dye fluorescence, uHTS; CRF-induced calcium fluorescence; inhibition, % at 11.8 µM; 0.59% of 350,000 active;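 active means inhibition of the ligand-induced calcium signal above about 50% at the single tested concentration, limit read from the data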
Numbers without * were called inactive; i = inactive; x = not tested or not shown.

SMILES	TMEM16A act	cardiac RTF act	ANO1 block	CRFR2-BP ag	RTF Ca sens inh	CRFR2-BP antag
COc1ccc(CCNc2ncnc3c2oc2ccccc23)cc1OC	i	-5	100*	-3	-2	17
COCCNC(=O)Cn1ncc2ccsc2c1=O	-11*	-6	i	-1	3	7
Cc1ccc(S(=O)(=O)Nc2cc(=O)[nH]c(SCC(=O)Nc3cccc(C(F)(F)F)c3)n2)cc1	i	-6	x	-1	1	110*
C=CCOC(=O)C1=C(C)Nc2ncnn2C1c1cc(Br)ccc1F (stereo not drawn)	i	2	i	-2	-5	-10
O=C(Nc1nnc(-c2ccccc2)o1)c1cc(Cl)sc1Cl	i	1	i	188*	-1	37
O=C(NCc1ccc(F)cc1)C(C(=O)NCc1ccc(F)cc1)c1ncc(C(F)(F)F)cc1Cl	-7.3*	-4	i	-2	2	3
CC(C)c1ccc(CN2CCN(C(=O)CSc3nnnn3C3CC3)CC2)cc1	i	3	x	0	-1	5
CCOC(=O)C1(Cc2ccccc2)CCN(Cc2cn(CC(=O)OC)c3ccccc23)CC1	i	8	i	0	-6	-7
CCOc1cc(S(=O)(=O)n2ccnc2)ccc1Cl	i	-1	i	0	2	15
COc1ccc(CNc2ncc(-c3cccc([N+](=O)[O-])c3)n2C)c(OC)c1OC	i	1	i	-2	-8	1
COc1ccc(OCc2cccc(C(=O)Nn3cc([N+](=O)[O-])cn3)c2)cc1	i	2	i	13	7	53*
COCC1CCCCN1C(=O)c1cc(COc2ccc3ncccc3c2)on1 (stereo not drawn)	i	5	i	2	3	-11
C=C(C)CSc1nc2c(cc1C#N)CCC2	i	-5	i	-1	5	64*
Cc1ccc(C)c(NC(=O)CN(C)C(=O)c2cccc(N3C(=O)CCC3=O)c2)c1	i	1	i	0	-8	-3
CCOc1ccc([C@@H]2CC=C(C(=O)O)[C@H](c3cccc(Cl)c3)N2S(=O)(=O)c2ccc(C)cc2)cc1	-6.9*	-1	i	-2	8	7
CCc1nc(NCCC(C)C)c(C#N)c2c1CCCC2	i	11	i	4	3	59*
CCOc1ccc2[nH]cc(C(=O)N3CCN(CC)CC3)c(=O)c2c1	i	-4	i	1	7	15
Cc1nnc2c(-c3ccccc3)nc3ccccc3n12	-16*	3	i	0	-6	-12
CCN(CC)c1ccc(/C=C2\C(=O)N(c3nnc(C)c(=O)[nH]3)N=C2C)cc1	-5.7*	5	i	11	2	-37
O=C(NCc1ccccc1)C1=C[C@H](c2ccccc2)C[C@H](OCc2ccc(CO)cc2)O1	i	-9	i	0	-3	83*
CC(C)CN1C(=O)C(=O)N(CC(=O)NCCCc2ccccc2)C1=O	x	x	x	-1	x	11
O=C(Nc1ccc(Cl)c([N+](=O)[O-])c1)C(Sc1ccccc1)c1ccccc1 (stereo not drawn)	i	-2	100*	-2	6	38
COC(=O)c1c(NC(=O)CN(C)CC(=O)Nc2ccc(C)cc2)sc2c1CCC(C)C2 (stereo not drawn)	i	0	x	1	-1	-6
CC(NCC(=O)Nc1ccccc1C(=O)NC1CC1)c1ccc(Cl)cc1 (stereo not drawn)	x	x	x	-1	x	-26
CC(C)CN1C(=O)C(=O)N(CC(=O)N2CCC(Cc3ccccc3)CC2)C1=O	i	0	i	-2	11	2
C/[N+]([O-])=C\C1C(=O)CC(C)(C)CC1=O	i	0	i	-4	7	53*
CCN(CC)c1ccc(S(=O)(=O)N2CCOCC2)cc1NC(=O)CSC(=S)N1CCCC1	i	-3	i	-1	-2	9
CCOC(=O)C(Oc1ccc(=O)n(-c2ccccc2)n1)C(C)=O (stereo not drawn)	i	-2	i	-3	2	3
